# Screening data from PubChem BioAssay.
# Mdm2-MdmX inh: disrupts the human Mdm2-MdmX interaction. O15151+Q00987. SaOS-2 split-luciferase Mdm2/MdmX complementation, luminescence. inhibition, % at 8 µM. 330,000 tested, 3% active. AID 485346;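 active = inhibition of at least 50% at 8 µM in the primary screen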
# Target sequence (O15151 whole entry, looked up): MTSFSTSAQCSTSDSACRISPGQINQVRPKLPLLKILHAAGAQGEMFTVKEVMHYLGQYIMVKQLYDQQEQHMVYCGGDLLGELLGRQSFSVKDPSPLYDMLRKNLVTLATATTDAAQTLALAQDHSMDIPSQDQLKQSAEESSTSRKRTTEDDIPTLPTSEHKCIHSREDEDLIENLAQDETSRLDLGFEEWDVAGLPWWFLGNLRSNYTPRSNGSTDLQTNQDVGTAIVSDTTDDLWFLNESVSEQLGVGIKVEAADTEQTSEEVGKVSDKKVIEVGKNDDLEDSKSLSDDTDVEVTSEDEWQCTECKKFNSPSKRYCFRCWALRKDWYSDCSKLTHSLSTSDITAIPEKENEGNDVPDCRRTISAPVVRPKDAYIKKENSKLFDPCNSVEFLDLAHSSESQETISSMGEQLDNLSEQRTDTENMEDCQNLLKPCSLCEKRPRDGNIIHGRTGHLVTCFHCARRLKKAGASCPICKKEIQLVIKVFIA
# Target sequence (Q00987 whole entry, looked up): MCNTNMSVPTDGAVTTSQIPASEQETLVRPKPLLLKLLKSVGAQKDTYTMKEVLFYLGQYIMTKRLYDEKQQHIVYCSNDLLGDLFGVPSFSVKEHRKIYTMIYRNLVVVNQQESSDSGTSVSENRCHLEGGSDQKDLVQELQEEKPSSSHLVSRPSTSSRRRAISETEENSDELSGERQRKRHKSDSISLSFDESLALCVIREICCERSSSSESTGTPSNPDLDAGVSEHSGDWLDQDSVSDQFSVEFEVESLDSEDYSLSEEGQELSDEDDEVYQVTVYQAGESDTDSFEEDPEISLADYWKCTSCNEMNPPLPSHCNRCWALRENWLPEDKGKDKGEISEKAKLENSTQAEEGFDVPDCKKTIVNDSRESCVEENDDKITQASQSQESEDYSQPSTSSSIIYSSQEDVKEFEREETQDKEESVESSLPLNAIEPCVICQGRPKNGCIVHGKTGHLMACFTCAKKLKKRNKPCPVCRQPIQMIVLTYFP
# 697 NFkB inh: inhibitors of the PMA/ionomycin-induced NF-kB reporter in 697 B cells; 697 B-cell NF-kB luciferase reporter, 16 h; inhibition, % at 4 µM; 330,000 tested, 0.33% active; AID 435022; in the data active = inhibition above about 35%
# Jurkat NFkB inh: inhibitors of the PMA/ionomycin-induced NF-kB reporter in Jurkat cells; 330,000 tested, 0.53% active; inhibition, % at 4 µM; PMA/ionomycin-induced NF-kB luciferase reporter, luminescence; in the data active = inhibition above about 50%
# Gli-Sufu antag: Gli-Sufu pathway antagonism. Sufu-KO-LIGHT fibroblasts, Gli luciferase reporter luminescence. inhibition, % at 5 µM. 340,000 tested, 0.74% active. AID 588413;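 active = inhibition above about 55%, limit read from the data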;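 note: 0% = DMSO-treated cells and 100% = wells with medium but no cells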
# Shn3 3UTR inh: Schnurri-3 reporter inhibition in Clone20 osteoblasts; AID 588674; inhibition, % at 12.5 µM; 360,000 tested, 0.52% active; Clone20 osteoblast Shn3 3'UTR firefly luciferase, 24 h;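 active = mean inhibition of at least 75% with every replicate also reaching 75%; inconclusive = mean inhibition at least 75% but some replicate below; inactive = mean inhibition below 75%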;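 note: 0% = median of neutral control wells and 100% = pilot-screen positive control compound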
# Gli antag conf: confirmation of Gli-SUFU pathway antagonists; 2,500 tested, 40% active; Sufu-KO-LIGHT cells, Gli luciferase reporter, luminescence; inhibition, % at 5 µM; shares compounds with Gli-Sufu antag; AID 602428;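 active = mean inhibition at 5 µM reaching about 45%, limit read from the data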;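 note: plate controls were DMSO-treated cells for no effect and wells lacking cells for full effect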
# Gli cytotox: cytotoxicity counter-screen for Gli-SUFU antagonists; 2,500 tested, 32% active; AID 651994; Sufu-KO-LIGHT cells cytotoxicity, ATP luminescence; shares compounds with Gli-Sufu antag; cytotoxicity, % at 5 µM;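 active = mean cytotoxicity at 5 µM above about 25%, limit read from the data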;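 note: cells exposed to compound overnight for roughly 16 to 18 hours; plate controls were DMSO wells with cells for no effect and medium without cells for full effect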
# Wnt3a cs: counter-screen for Gli-SUFU antagonists: Wnt3a reporter inhibition | inhibition, % at 6.25 µM | AID 651995 | shares compounds with Gli-Sufu antag | Wnt-LIGHT cells, Wnt3a-driven luciferase reporter, luminescence | 2,500 tested, 20% active;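 active = mean inhibition above about 25%, limit read from the data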
# An asterisk follows results filed as active; ? = inconclusive; . = no result given. Hits are enriched below; roughly 3.8% of the tested compounds scored in any of these assays.
SMILES,Mdm2-MdmX inh,697 NFkB inh,Jurkat NFkB inh,Gli-Sufu antag,Shn3 3UTR inh,Gli antag conf,Gli cytotox,Wnt3a cs
O=C(N/N=C/c1cc(Br)ccc1O)C(=O)Nc1ccccc1OC(F)(F)C(F)F,.,.,.,59.5*,85.4*,73.1*,31.7*,58.1*
Cc1ccc(-c2nc3sc4c(N)ncnc4c3c3c2CCCC3)cc1,13.9,24.6,15.2,54.9,5.6,27.8,-14.2,25.4*
O=C(Cn1nnc(-c2ccccc2)n1)N/N=C/c1cccc([N+](=O)[O-])c1,-9.9,-2.9,22.0,50.4,4.6,20.9,0.4,-3.8
O=C(c1cc2sccc2n1Cc1ccccc1)N1CCN(c2nc3ccccc3s2)CC1,14.2,-12.0,32.2,57.9*,?,67.8*,33.0*,-17.6
COc1cc(OC)c2c(-c3ccccc3)cc(=O)oc2c1C(CC(=O)N1CCCC1)c1ccc2c(c1)OCO2 (stereo not given),-3.3,9.9,6.7,8.0,2.9,.,.,.
O=[N+]([O-])c1ccc(S(=O)(=O)N2CCN(c3ccc(N4CCOCC4)nn3)CC2)cc1,29.4,18.3,-24.8,55.0,-16.5,32.6,19.4,-20.9
CC(C)n1c(-c2ccco2)csc1=Nc1cccnc1,-7.7,-55.4,17.5,50.2,72.9,50.8*,25.0*,18.1
Cc1ccc(Nc2ccc([N+](=O)[O-])cn2)cc1Cl,-13.3,-8.6,-27.1,-8.6,-14.8,.,.,.
CCOc1ccc(-n2c(SCc3ccc(C#N)cc3)nnc2-c2cccnc2)cc1,6.9,-7.4,-18.4,94.9*,6.1,27.1,4.3,-24.1
CC1=NN(C(=O)Cn2nc([N+](=O)[O-])c(Br)c2C)C(O)(C(F)(F)F)C1 (stereo not given),-0.3,-20.7,-5.5,-8.0,-2.8,.,.,.
COc1ccc(CNc2ncnc3sccc23)cc1,28.4,0.3,34.8,61.1*,?,48.5*,37.4*,23.9
Cc1ccc(NC(=S)Nn2cnnc2)c(C)c1,4.5,20.7,4.6,.,11.0,.,.,.
O=C(NN=C1CCCCCCCCCCC1)c1ccccc1F,1.8,-0.2,12.1,0.1,1.4,.,.,.
